From PubChem
Mdm2 MdmX PPI = inhibitors of human Mdm2-MdmX association, primary screen, cell-based, luminescence, split luciferase, SaOS-2, uHTS | inhibition, % at 8 µM | AID 485346, 2010 | 330,000 compounds, 3% hits | SaOS-2 split-luciferase Mdm2/MdmX complementation;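 active = inhibition of at least 50% at 8 µM in the primary screen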
Target sequence (O15151 whole entry, looked up): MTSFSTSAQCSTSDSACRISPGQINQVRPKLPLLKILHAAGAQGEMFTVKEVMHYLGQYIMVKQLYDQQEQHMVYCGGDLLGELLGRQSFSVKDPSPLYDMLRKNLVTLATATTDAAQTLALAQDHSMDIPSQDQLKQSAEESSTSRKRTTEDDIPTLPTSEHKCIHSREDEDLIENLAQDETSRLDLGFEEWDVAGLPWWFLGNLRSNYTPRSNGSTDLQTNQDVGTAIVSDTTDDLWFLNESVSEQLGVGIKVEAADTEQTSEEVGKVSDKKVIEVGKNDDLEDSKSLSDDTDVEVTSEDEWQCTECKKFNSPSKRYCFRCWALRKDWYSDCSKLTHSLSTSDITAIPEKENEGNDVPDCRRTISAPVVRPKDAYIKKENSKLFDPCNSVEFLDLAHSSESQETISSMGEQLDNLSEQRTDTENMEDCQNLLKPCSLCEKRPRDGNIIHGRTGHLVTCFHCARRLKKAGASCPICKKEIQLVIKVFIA
Target sequence (Q00987 whole entry, looked up): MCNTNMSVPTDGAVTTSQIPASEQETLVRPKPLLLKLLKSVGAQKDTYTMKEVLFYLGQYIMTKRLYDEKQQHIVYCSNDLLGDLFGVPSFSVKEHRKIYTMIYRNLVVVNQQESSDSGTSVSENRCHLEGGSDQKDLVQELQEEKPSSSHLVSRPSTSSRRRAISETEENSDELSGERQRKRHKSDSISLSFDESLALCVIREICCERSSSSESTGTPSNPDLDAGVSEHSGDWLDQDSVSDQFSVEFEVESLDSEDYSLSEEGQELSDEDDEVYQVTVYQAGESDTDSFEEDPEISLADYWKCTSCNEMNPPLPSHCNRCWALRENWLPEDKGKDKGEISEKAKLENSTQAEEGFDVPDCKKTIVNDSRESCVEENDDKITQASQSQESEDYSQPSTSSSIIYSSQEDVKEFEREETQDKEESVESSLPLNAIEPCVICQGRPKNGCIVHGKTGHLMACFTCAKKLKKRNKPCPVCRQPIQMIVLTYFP
KKLEB tox = cytotoxicity in KKLEB CF airway cells, primary screen, cytotoxicity control for CF NF-kB inhibitor project, cell-based, uHTS, fluorescence assay plates | KKLEB CF airway cells viability, ATPlite luminescence, overnight; hits give low values; cells stimulated with P. aeruginosa culture filtrate | activity change (cytotoxicity), % at 5 µM | 360,000 compounds, 0.36% hits;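 active = corrected activity change at or below -50% at 5 µM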
ABHD5-PLIN5 inh = ABHD5-PLIN5 interaction inhibitors, primary screen, cell lysate, split luciferase complementation, luminescence; 360,000 compounds, 0.78% hits; Split G. princeps luciferase complementation, 4 h; Perilipin-5 (Homo sapiens) + 1-acylglycerol-3-phosphate O-acyltransferase ABHD5 (Homo …; inhibition, % at 4 µM;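 active = inhibition above the mean inhibition across every tested compound plus 3 SD, cut at about 22% in these data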
CF NFkB block = inhibitors of PAF-induced NF-kB signaling, primary screen, cell-based, GFP fluorescence, uHTS; KKLEB NF-kB-GFP reporter, GFP fluorescence overnight; inhibition, % at 5 µM; 360,000 compounds, 0.86% hits; AID 588850, 2011;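 active = at least 50% inhibition at 5 µM, scaled per plate between neutral and stimulator controls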;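 note: PAF is a Pseudomonas aeruginosa culture filtrate used as stimulus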
HIF-2a block = HIF-2a reporter inhibitors, primary screen, luminescence, 786-0 RCC cells; 786-0 RCC cells HIF-2a reporter, luciferase luminescence, overnight; inhibition, % at 18.8 µM; 360,000 compounds, 0.72% hits; AID 624352, 2012;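 active = inhibition of the luminescence signal of 40% or more relative to plate controls, in a single-dose primary screen at 18.75 µM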
Peg3 prom inh = Peg3 promoter-driven luciferase inhibitors, primary screen, cell-based, HeLa, luciferase luminescence; AID 588405, 2011; inhibition, % at 20 µM; HeLa PEG-Prom luciferase reporter, overnight; 360,000 compounds, 1.7% hits;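 active = inhibition of at least 50% at 20 µM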
Numbers stand for hits. The list is not random: actives were taken first. Their share in the collection is about 4.6%.

How did CC[C@@]1(C(=O)OC)N[C@H](CN(C)C(=O)COc2ccccc2)[C@@H]2C(=O)N(Cc3ccccc3)C(=O)[C@@H]21 do in these assays?
Mdm2 MdmX PPI: inactive; KKLEB tox: inactive; ABHD5-PLIN5 inh: inactive; CF NFkB block: inactive; HIF-2a block: inactive; Peg3 prom inh: inactive

How did Cc1n[nH]c(C)c1CCCCOc1ccccc1[N+](=O)[O-] do in these assays?
Mdm2 MdmX PPI: inactive; KKLEB tox: inactive; ABHD5-PLIN5 inh: inactive; CF NFkB block: inactive; HIF-2a block: inactive; Peg3 prom inh: inactive

Results for Cc1ccc(S(=O)(=O)/N=C2\C=C(Nc3cccc(C(=O)O)c3)C(=O)c3ccccc32)cc1 ?
Mdm2 MdmX PPI: inactive; KKLEB tox: inactive; ABHD5-PLIN5 inh: inactive; CF NFkB block: 98; HIF-2a block: inactive; Peg3 prom inh: inactive

Results for CC1CCCN(S(=O)(=O)c2ccc(C(=O)Nc3ccccc3-c3nc4ccccc4[nH]3)cc2)C1 (stereo not drawn) ?
Mdm2 MdmX PPI: inactive; KKLEB tox: -55; ABHD5-PLIN5 inh: inactive; CF NFkB block: 68; HIF-2a block: inactive; Peg3 prom inh: inactive

How did CCN1CCN(C(=O)CCc2nnc(CCc3ccccc3OC)o2)[C@@H](C)C1=O do in these assays?
Mdm2 MdmX PPI: inactive; KKLEB tox: inactive; ABHD5-PLIN5 inh: inactive; CF NFkB block: inactive; HIF-2a block: inactive; Peg3 prom inh: inactive

How did Cc1c(CCC(=O)N[C@@H](C)C(=O)O)c(=O)oc2cc3oc4c(c3cc12)CCCC4 do in these assays?
Mdm2 MdmX PPI: inactive; KKLEB tox: inactive; ABHD5-PLIN5 inh: inactive; CF NFkB block: inactive; HIF-2a block: 76; Peg3 prom inh: inactive

How did COc1cccc(C(=O)NCCCNc2nc3cc(C)cc(C)c3cc2C#N)c1 do in these assays?
KKLEB tox: inactive; ABHD5-PLIN5 inh: inactive; CF NFkB block: inactive; HIF-2a block: inactive; Peg3 prom inh: 66

How did CC1CN(C(=O)CCC(=O)NCCCN2CCN(Cc3ccccc3)CC2)c2cc(Cl)ccc2O1 (stereo not drawn) do in these assays?
Mdm2 MdmX PPI: inactive; KKLEB tox: inactive; ABHD5-PLIN5 inh: inactive; CF NFkB block: inactive; HIF-2a block: inactive; Peg3 prom inh: inactive

How did Cc1c(C(=O)N2CCN(c3ccccc3)CC2)sc2ncnc(N3CCN(c4ccccn4)CC3)c12 do in these assays?
Mdm2 MdmX PPI: inactive; KKLEB tox: inactive; ABHD5-PLIN5 inh: inactive; CF NFkB block: inactive; HIF-2a block: inactive; Peg3 prom inh: 56

How did Cc1ccc(S(=O)(=O)/N=C2/C=C(Sc3ncn[nH]3)C(=O)c3ccccc32)cc1 do in these assays?
KKLEB tox: -58.5; ABHD5-PLIN5 inh: 40.2; CF NFkB block: 99.6; HIF-2a block: 97.5; Peg3 prom inh: 105.7

How did Cc1cccc(NC(=O)C2CC3CCC2C3)c1C (stereo not drawn) do in these assays?
Mdm2 MdmX PPI: inactive; KKLEB tox: inactive; ABHD5-PLIN5 inh: inactive; CF NFkB block: inactive; HIF-2a block: inactive; Peg3 prom inh: inactive

What do the screens show for `Cn1c(=O)c2ccccc2n2c(CCl)nnc12`?
Mdm2 MdmX PPI: inactive; KKLEB tox: inactive; ABHD5-PLIN5 inh: 22.9; CF NFkB block: inactive; HIF-2a block: inactive; Peg3 prom inh: inactive

What do the screens show for `CCCNC(=O)C(Cc1ccc(Cl)cc1)NC(=O)c1ccc(C#N)cc1` (stereo not drawn)?
Mdm2 MdmX PPI: inactive; KKLEB tox: inactive; ABHD5-PLIN5 inh: inactive; CF NFkB block: inactive; HIF-2a block: inactive; Peg3 prom inh: inactive

Results for CC(=O)Oc1cccc(/C=C2\Sc3ccccc3C2=O)c1 ?
Mdm2 MdmX PPI: inactive; KKLEB tox: inactive; ABHD5-PLIN5 inh: 22.0; CF NFkB block: inactive; HIF-2a block: inactive; Peg3 prom inh: inactive

What do the screens show for `Cc1ccccc1Cn1c(=N)n(CC(=O)c2ccc([N+](=O)[O-])cc2)c2ccccc21`?
KKLEB tox: -64; ABHD5-PLIN5 inh: inactive; CF NFkB block: inactive; HIF-2a block: inactive; Peg3 prom inh: 71

What do the screens show for `Cc1cc(C(=O)COC(=O)c2ccccc2NCCO)c(C)n1CC1CCCO1` (stereo not drawn)?
Mdm2 MdmX PPI: inactive; KKLEB tox: inactive; ABHD5-PLIN5 inh: inactive; CF NFkB block: inactive; HIF-2a block: inactive; Peg3 prom inh: inactive

Results for CCCNC(=O)C(Cc1ccc(I)cc1)NC(=O)C1CC1 (stereo not drawn) ?
Mdm2 MdmX PPI: inactive; KKLEB tox: inactive; ABHD5-PLIN5 inh: inactive; CF NFkB block: inactive; HIF-2a block: inactive; Peg3 prom inh: inactive

How did Cn1c(=O)c2c(SCC(=O)N3CCCc4ccccc43)nc(C3CC3)nc2n(C)c1=O do in these assays?
Mdm2 MdmX PPI: inactive; KKLEB tox: inactive; ABHD5-PLIN5 inh: inactive; CF NFkB block: inactive; HIF-2a block: inactive; Peg3 prom inh: 51.8

What do the screens show for `CCCN(Cc1nnc(-c2ccccc2Cl)o1)C(=O)c1oc2ccccc2c1C`?
Mdm2 MdmX PPI: inactive; KKLEB tox: inactive; ABHD5-PLIN5 inh: inactive; CF NFkB block: inactive; HIF-2a block: inactive; Peg3 prom inh: inactive

What do the screens show for `COc1cccc(CN2CCN(Cc3ccc(OC)c(OC)c3)CC2CCO)c1` (stereo not drawn)?
Mdm2 MdmX PPI: inactive; KKLEB tox: inactive; ABHD5-PLIN5 inh: inactive; CF NFkB block: inactive; HIF-2a block: inactive; Peg3 prom inh: inactive

How did CCOC(=O)C(Oc1ccc2c(-c3ccc(OC)cc3)cc(=O)oc2c1C)c1ccccc1 (stereo not drawn) do in these assays?
Mdm2 MdmX PPI: inactive; KKLEB tox: inactive; ABHD5-PLIN5 inh: inactive; CF NFkB block: inactive; HIF-2a block: inactive; Peg3 prom inh: inactive

Results for O=C(O)CCCc1ccc2c(c1)CCc1ccccc1-2 ?
Mdm2 MdmX PPI: inactive; KKLEB tox: inactive; ABHD5-PLIN5 inh: inactive; CF NFkB block: inactive; HIF-2a block: 67.9; Peg3 prom inh: inactive

Results for CCC(=O)Nc1ccc(NC(=O)c2oc3ccccc3c2C)cc1 ?
Mdm2 MdmX PPI: inactive; KKLEB tox: inactive; ABHD5-PLIN5 inh: inactive; CF NFkB block: inactive; HIF-2a block: 62.0; Peg3 prom inh: inactive

Results for CC1(C)C(/C=C/C=C/C=C/C=C2\N(CCCCS(=O)(=O)O)c3ccc4ccccc4c3C2(C)C)=[N+](CCCCS(=O)(=O)[O-])c2ccc3ccccc3c21 ?
Mdm2 MdmX PPI: inactive; KKLEB tox: inactive; ABHD5-PLIN5 inh: 54; CF NFkB block: inactive; HIF-2a block: inactive; Peg3 prom inh: inactive

Results for CC(C)C[C@H]1CNC(=O)C(=O)N1C[C@@H]1CCCN1C[C@H](CC(C)C)N1C[C@H](Cc2ccc(O)cc2)N(CCc2ccccc2)C(=O)C1=O ?
ABHD5-PLIN5 inh: inactive; HIF-2a block: inactive

How did Cc1cc(N2CCN(C(C(=O)NC3CCCC3)C(C)(C)C)CC2)c2ccccc2n1 (stereo not drawn) do in these assays?
ABHD5-PLIN5 inh: inactive; HIF-2a block: inactive

Results for CN(C)CC/C=C1\c2ccccc2COc2ccccc21 ?
Mdm2 MdmX PPI: inactive; KKLEB tox: -56; ABHD5-PLIN5 inh: inactive; CF NFkB block: inactive; HIF-2a block: inactive; Peg3 prom inh: inactive

What do the screens show for `COc1cc(OC)cc(-c2nc3ccccc3c(=O)n2OC(=O)c2ccccc2C)c1`?
Mdm2 MdmX PPI: inactive; KKLEB tox: inactive; ABHD5-PLIN5 inh: inactive; CF NFkB block: inactive; HIF-2a block: inactive; Peg3 prom inh: 53
